Screens: PubChem BioAssay, Pan Lab, Icahn School of Medicine at Mount Sinai
Shown is part of a subset that was picked to be rich in hits.
ROC1-CUL1 inh = human ROC1-CUL1 E3 ligase inhibition. in vitro K48 di-Ub FRET, acceptor:donor ratio, 45 min. inhibition, % at 10 µM. 140,000 tested, 0.6% active; in the data active means inhibition above about 25%
Target sequence (P62877 whole entry, looked up): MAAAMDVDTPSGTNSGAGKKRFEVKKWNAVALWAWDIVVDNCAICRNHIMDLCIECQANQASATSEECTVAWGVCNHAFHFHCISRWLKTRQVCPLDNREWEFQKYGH
Target sequence (Q13616 whole entry, looked up): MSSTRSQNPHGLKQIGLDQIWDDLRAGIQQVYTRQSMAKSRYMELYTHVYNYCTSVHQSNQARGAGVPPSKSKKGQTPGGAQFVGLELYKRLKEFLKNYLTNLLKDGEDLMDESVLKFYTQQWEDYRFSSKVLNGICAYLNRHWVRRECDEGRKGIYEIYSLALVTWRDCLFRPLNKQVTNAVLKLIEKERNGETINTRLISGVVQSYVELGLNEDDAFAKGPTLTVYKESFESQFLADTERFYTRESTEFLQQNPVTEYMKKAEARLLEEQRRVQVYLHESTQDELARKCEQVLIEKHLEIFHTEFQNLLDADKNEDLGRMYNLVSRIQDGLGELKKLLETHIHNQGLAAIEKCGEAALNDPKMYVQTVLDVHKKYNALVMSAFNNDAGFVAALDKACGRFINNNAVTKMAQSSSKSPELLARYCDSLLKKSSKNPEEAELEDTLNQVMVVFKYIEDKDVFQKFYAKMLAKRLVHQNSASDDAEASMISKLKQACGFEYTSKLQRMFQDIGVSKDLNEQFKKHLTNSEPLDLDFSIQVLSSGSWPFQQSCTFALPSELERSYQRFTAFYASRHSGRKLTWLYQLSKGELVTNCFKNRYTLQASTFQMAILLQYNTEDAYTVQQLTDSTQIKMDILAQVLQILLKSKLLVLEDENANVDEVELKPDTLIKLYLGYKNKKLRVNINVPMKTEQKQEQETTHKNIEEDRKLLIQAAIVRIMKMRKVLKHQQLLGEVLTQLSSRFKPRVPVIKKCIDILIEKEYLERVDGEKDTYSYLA
Numbers without * were called inactive.

SMILES	ROC1-CUL1 inh
COc1cc(/C=C2\C(=O)NN(c3ccccc3)C2=O)cc(Br)c1OCc1ccccc1C	93.6*
COc1ccc(/C=N/OC(=O)c2ccccc2)cc1	4.4
Cc1ccc(OCc2nnc(NC(=O)c3ccc(C(C)(C)C)cc3)s2)cc1	-4.0
COC(=O)c1ccc(/C=C/C(=O)c2ccc3c(c2)OCCO3)cc1	-1.1
O=C(C[n+]1ccc(-c2ccccc2)cc1)c1ccccc1	-1.3
CCCN1C(=O)/C(=C\c2ccc(-c3cc(C(=O)O)ccc3C)o2)C(=O)N(c2ccccc2)C1=S	45.1*
Brc1ccc(-c2cn3ccncc3n2)cc1	29.1*
COc1ccc(C(C)OC2CC(=O)CC3C(=O)c4cccc(O)c4C(=O)C23)cc1 (centres undefined)	2.4
CCCCCCOc1ccccc1/C=C1\C(=O)N(c2ccc([N+](=O)[O-])cc2)N=C1c1ccccc1	-0.6
CCOc1cc(/C=C2\N=C(c3ccccc3)OC2=O)ccc1OCc1ccc(Cl)cc1	-2.5
COc1ccc(OC)c(NS(=O)(=O)c2cccc3cccnc23)c1	0.8
CCOC(=O)C1=C(C)N=c2s/c(=C\c3cc(Br)c(O)c(OC)c3)c(=O)n2C1c1ccc2c(c1)OCO2 (centres undefined)	52.9*
CC1=NC(=S)C(C#N)=C(C(F)(F)F)C1	-1.1
COc1cccc(CN2CCC(C(Cc3ccccc3Cl)N(C)C(=O)c3ccco3)CC2)c1O (centres undefined)	5.9
COc1cc(OC)cc(C(=O)NNC(=S)Nc2cc(OC)c(Cl)cc2OC)c1	-3.7
COc1cc(/C=C2\C(=O)NN(c3ccccc3)C2=O)cc(Br)c1OCc1ccc(C)cc1	8.1
O=C1NN(c2ccc(I)cc2)C(=O)/C1=C\c1cc(Br)ccc1O	28.9*
Fc1cccc(-c2n[nH]c3c2CN(Cc2nccs2)CC3)c1	-5.1
CCCC1=NN2C(=N)/C(=C/c3ccc(-c4cccc(C(=O)O)c4)o3)C(=O)N=C2S1	10.7
CC1(C)CC(=O)C(C2(O)C(=O)c3ccccc3C2=O)C(=O)C1	-15.4
O=C(NNC(=O)C1CC1(c1ccccc1)c1ccccc1)C1C2CCCCC21 (centres undefined)	-3.9
O=C1C=CC(Br)=CC(C(=O)/C=C/c2ccc(Cl)cc2)C1=O (centres undefined)	0.7
Cc1ccc(-n2nnnc2-c2c[nH]c3c(C)c(C)ccc23)cc1	3.1
O=C(CCCOc1ccccc1)N1CCCC1	-7.9
CCS(=O)(=O)N1CCc2cc(S(=O)(=O)N3CCCC3)ccc21	-10.1
SMILES	ROC1-CUL1 inh
O=C1NN(c2cccc(Cl)c2)C(=O)/C1=C/c1ccc(O)cc1	10.6
O=C1NN(c2ccc(Br)cc2)C(=O)/C1=C\c1ccc(F)cc1	86.3*
Cc1ccc(-n2nnnc2-c2cnoc2-c2ccc(F)cc2)cc1	0.2
CN1C(=O)C(=NCCc2ccccc2)C2c3ccccc3C(=O)c3cccc1c32 (centres undefined)	36.2*
CC1=Nc2ccc(C(=O)Nc3cccc(C)c3C)cc2C(=O)C1	-5.6
O=C1NN(c2cccc(Cl)c2)C(=O)/C1=C/c1cccc(I)c1	9.2
CCOC(=O)C=CCn1nnn(-c2ccc(Cl)cc2)c1=O	2.1
CC(C)(C)c1ccc(C2Nc3cccc4cccc(c34)N2)cc1	-7.4
CC(C)c1ccccc1NC(=O)C(Cc1c[nH]c2ccccc12)NC(=O)OC(C)(C)C (centres undefined)	-7.9
COCCn1c(=O)c2c(nc3n(-c4ccc(OC)cc4)c(C)cn23)n(C)c1=O	-1.2
Cc1occc1C(=O)N1CCC(N2CCCC(C(=O)NC3CC3)C2)CC1 (centres undefined)	25.0*
O=[N+]([O-])c1ccccc1Oc1nc2ccccc2nc1Oc1ccccc1[N+](=O)[O-]	2.9
CCCC1=NN2C(=N)/C(=C/c3ccc(OC(C)c4ccccc4)cc3)C(=O)N=C2S1 (centres undefined)	-5.2
COc1ccc(/C=C2/C(=O)NN(c3cccc(C)c3)C2=O)cc1	4.7
CC(C)Cc1ccc(/C=C/C(=O)N2CCN(c3ccccc3)CC2)cc1	1.4
CC(C)N1C(=O)/C(=C\c2ccc(N(C)C)cc2)C(=O)N(Cc2ccco2)C1=O	11.4
Cc1cccc(C(=O)N2CCC(N3CCCC(C(=O)NC4CC4)C3)CC2)c1 (centres undefined)	11.4
COc1ccc(/C=C2\C(=O)NN(c3cccc(Cl)c3)C2=O)cc1OC	-8.5
CNC(=O)Cn1ccc(-c2cccc(-c3nccc4occc34)c2)n1	-5.4
COCc1c(C(=O)Nc2ccccc2Cl)nnn1-c1cc(C)cc(C)c1	0.7
COC1=CCCSC1=Nc1ccccc1	29.9*
Cc1ccc(N2NC(=O)/C(=C/c3ccc(F)cc3)C2=O)cc1C	77.6*
Cc1ccc(N2NC(=O)/C(=C/c3cc4c(cc3Cl)OCO4)C2=O)cc1C	64.5*
C=C(C)Cn1c(SCC(=O)OC)nc2sc3c(c2c1=O)CC(C)(C)OC3	3.1
O=S(=O)(O)c1ccc2c(S(=O)(=O)O)cccc2c1	5.3
SMILES	ROC1-CUL1 inh
C=CCN1C(=O)S/C(=C/c2ccc(-c3cc(C(=O)O)ccc3C)o2)C1=O	6.8
COc1ccc(N=C2SC(=Nc3ccccc3)C(=Nc3ccccc3)N2c2ccc(OC)cc2)cc1	3.2
CCOC(=O)C1=C(C)N=c2s/c(=C/c3ccc(I)cc3)c(=O)n2C1c1ccc2c(c1)OCO2 (centres undefined)	-7.7
COc1cc(/C=C2/C(=O)NN(c3ccccc3)C2=O)cc(OC)c1O	9.6
Cc1ccc(-c2cnc(N)c(N3CCC(O)C3)n2)c(-n2cccn2)c1 (centres undefined)	11.4
O=C1NN(c2ccc(F)cc2)C(=O)/C1=C/c1ccccc1	4.6
N#CC1C=C(C(=O)O)C(=O)N=C1SCc1ccccc1Cl (centres undefined)	73.1*
CC(=O)CC(C)(C)S(=O)(=O)Cc1ccccc1	-1.5
Cc1sc2nc(-c3ccc(-c4ccc(Cl)c(C(=O)O)c4)o3)[nH]c(=O)c2c1C	47.2*
Cc1ccc(-c2cc(C(=O)N/N=C/c3c(O)ccc4ccccc34)n[nH]2)s1	9.9
COc1cc(/C=C2\N=C(c3ccc(NC(C)=O)cc3)OC2=O)ccc1OCc1ccccc1	4.3
CCCCCn1c(SCc2ccc(Cl)cc2)nc2c1c(=O)[nH]c(=O)n2C	7.2
Cc1ccc2c(c1)C(=O)CS2(=O)=O	11.7
Cc1ccc(/C=C2\C(=O)NN(c3ccc(I)cc3)C2=O)cc1	63.3*
COc1ccc(-n2nc(C(=O)N3CCCC3)nc2-c2ccccc2)cc1	-1.7
COc1ccc(/C=C2\CCC/C(=C\c3ccc(OC)cc3)C2=O)cc1	-6.0
CCN(Cc1nccn1C)C(=O)c1ccc(NCc2cnc(C)cn2)nc1	-3.4
N=C1CC(=O)NC(SCC(=O)O)=N1	8.6
Cc1ccc2c(c1)s/c(=N\N=C/c1cccc([N+](=O)[O-])c1)n2Cc1ccccc1	4.4
COC(=O)C1C(C)=NC2=C(C(=O)CC(c3ccc(OC)cc3)C2)C1c1cc(OC)ccc1OC (centres undefined)	-7.6
COC(=O)c1cnn(-c2cc(Oc3ccc(F)cc3)ncn2)c1N	8.2
CCOc1ccc(N2C(=O)C(C=Nc3cc(N)cc(C(=O)O)c3)C(=O)NC2=S)cc1 (centres undefined)	90.5*
CCc1ccc(CNC(=O)COc2cc(=O)n(CC)c3ccccc23)cc1	1.0
Cc1ccc(-c2nnc(Nc3ccc(OC(F)(F)Cl)cc3)c3ccccc23)cc1S(=O)(=O)NC(C)C	-1.9
CCCOc1ccc(CN2C(=O)NC(=O)/C(=C\c3cc(Br)c(OCC(=O)O)c(OC)c3)C2=O)cc1OC	-4.3
SMILES	ROC1-CUL1 inh
Cc1cccc(COc2ccccc2/C=C2\C(=O)NN(c3ccccc3)C2=O)c1	8.2
Cc1c(C(c2cccc(Cl)c2)c2c(C)n(C)c3ccccc23)c2ccccc2n1C	1.8
CCc1ccc(CCC(=O)N2CCc3ccccc32)cc1	-0.5
CSC1=N/C(=C\c2ccc(F)cc2)C(=O)S1	6.6
CCOc1cc(C(c2c(C)[nH]n(-c3ccccc3)c2=O)c2c(C)[nH]n(-c3ccccc3)c2=O)ccc1O	38.9*
c1ccc2c(c1)nnn2CN(Cn1nnc2ccccc21)C1CCCCC1	-4.5
CCN(CC)C(=O)C1CCCN(c2ccccc2/C=N/Nc2ccc([N+](=O)[O-])cc2S(=O)(=O)N2CCN(C)CC2)C1 (centres undefined)	-4.7
